Our source for the growth values is PubChem BioAssay (NCI).

Holding throughout (experiment): NCI-60 one-dose screen, 48 h (100 = growth as untreated, 0 = no growth, -100 = all killed)
One test relates to NCI-H23 lung. The note with it: 10 µM unless noted.
Another test concerns NCI-H226 lung. The conditions noted are these: 10 µM unless noted.
Another test relates to NCI-H322M lung. The conditions noted are these: 10 µM unless noted.
The subject of another test is NCI-H460 lung. The conditions noted are these: 10 µM unless noted.
Another test relates to HOP-92 NSCLC. The conditions noted are these: 10 µM.
The test system of the next test is NCI-H522 lung. The conditions noted are these: 10 µM.
Another test has as its system A549/ATCC NSCLC. The note with it: 10 µM unless noted.
For another test, the system named is 786-0 renal. The conditions noted are these: 10 µM unless noted.
A further test concerns COLO 205 colon. The note with it: 10 µM unless noted.
Another test deals with DU-145 prostate. The note with it: 10 µM unless noted.
The subject of another test is K-562 leukemia. The conditions noted are these: 10 µM unless noted.
For the next test, the system named is MALME-3M melanoma. The conditions noted are these: 10 µM unless noted.
The next test concerns MDA-MB-231 breast. The conditions noted are these: 10 µM unless noted.
The test system of a further test is RXF 393 renal. The note with it: 10 µM unless noted.
The test system of a further test is SF-268 CNS. The note with it: 10 µM unless noted.
The test system of a further test is SF-295 CNS. The conditions noted are these: 10 µM unless noted.
The next test relates to SF-539 CNS. The conditions noted are these: 10 µM unless noted.
For another test, the system named is UACC-257 melanoma. The note with it: 10 µM unless noted.
Another test concerns M14 melanoma. The note with it: 10 µM unless noted.

Compounds without any hit were thinned out: in the full panel of roughly 83,000, 20% have a hit.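 Method: cells in 96-well plates; compound added at one concentration; 48 h incubation; percent growth measured; values under 10 scored active.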 A number with no mark means an inactive call. Calls of active or inactive are those of the source.

Consider `O=C1/C(=C/c2ccc(Cl)cc2)CCC/C1=C\c1ccc(Cl)cc1`, for which the growth in the test with NCI-H23 lung is 70.7%; in the test on NCI-H226 lung it was 104%; in the test on NCI-H322M lung it was 99.6%; in the test on NCI-H460 lung, 97.7%; with HOP-92 NSCLC, 74.4%; with NCI-H522 lung, 83%. The growth in the test on A549/ATCC NSCLC is 65.7%; in the test with 786-0 renal, 91.3%; in the test with COLO 205 colon, 73.3%; with DU-145 prostate, 91.7%; with K-562 leukemia, 67.9%; in the test with MALME-3M melanoma, 90.5%. Besides, the growth is 95.6% in the test on MDA-MB-231 breast; 56.4% with RXF 393 renal; 84.1% in the test with SF-268 CNS; 94.5% with SF-295 CNS; 88.1% with SF-539 CNS; 81.5% with UACC-257 melanoma. In the test on M14 melanoma, the growth is 69.7%.

On to `CC/C(=N\Nc1nc2ccccc2n1C)c1ccccn1`, for which the growth in the test on NCI-H23 lung was 7.14% (active); with NCI-H226 lung, -0.758% (active); in the test on NCI-H322M lung it was 21%; with NCI-H460 lung it was 1.28% (active); with HOP-92 NSCLC, 29.2%; in the test with NCI-H522 lung it was 18.7%. Also, the growth in the test with A549/ATCC NSCLC is 2.95% (active); in the test with 786-0 renal, 2.44% (active); in the test with COLO 205 colon, 21.9%; in the test with DU-145 prostate it was 11.8%; in the test with K-562 leukemia, 8.28% (active); with MALME-3M melanoma it was 9.46% (active). Also, the growth in the test with MDA-MB-231 breast is 20.8%; with RXF 393 renal, 2.73% (active); in the test on SF-268 CNS it was 3.39% (active); with SF-295 CNS, -19.8% (active); in the test on SF-539 CNS, -6.18% (active); with UACC-257 melanoma it was -0.857% (active). The growth in the test with M14 melanoma is -19% (active).

`CCCCCCCCCCCCCCCC[n+]1cccc(C#N)c1`: the growth in the test with NCI-H23 lung is 76.8%; in the test on NCI-H226 lung, 80.2%; with NCI-H322M lung, 82.8%; in the test with NCI-H460 lung, 71.6%; with HOP-92 NSCLC it was 48.7%; in the test on NCI-H522 lung, 54.7%. Further, the growth in the test on A549/ATCC NSCLC was 87.7%; with 786-0 renal, 70.3%; in the test on COLO 205 colon it was 31.9%; in the test with DU-145 prostate it was 68.2%; with K-562 leukemia, 6.02% (active); in the test on MALME-3M melanoma, 92%. For the same compound, the growth with MDA-MB-231 breast was 69.7%; with RXF 393 renal it was 17.4%; in the test on SF-268 CNS it was 53.3%; with SF-295 CNS, 91.5%; in the test with SF-539 CNS it was 25.5%; with UACC-257 melanoma, 103%. Moreover, the growth in the test on M14 melanoma is 62%.

Regarding `NC(=O)c1c(Nc2ccccc2)nn2cc(-c3nc4ccccc4s3)c(N)nc12`, the growth is 95.2% with NCI-H23 lung; 85.5% with NCI-H226 lung; 103% with NCI-H322M lung; 98.6% in the test on NCI-H460 lung; 93.2% in the test with HOP-92 NSCLC; 91.4% in the test on NCI-H522 lung. Besides, the growth in the test with A549/ATCC NSCLC is 105%; in the test with 786-0 renal it was 109%; in the test with COLO 205 colon, 106%; in the test on DU-145 prostate, 107%; with K-562 leukemia, 93.1%; with MALME-3M melanoma, 96%. Further, the growth in the test on MDA-MB-231 breast was 84.7%; in the test on RXF 393 renal it was 102%; in the test with SF-268 CNS, 95.6%; in the test with SF-295 CNS, 98.7%; in the test with SF-539 CNS it was 95.3%; with UACC-257 melanoma it was 118%. The growth in the test with M14 melanoma is 93.5%.

Consider `COC(=O)c1ccc2[nH]c(O)c(C(=Nc3ccc(N(C)C(=O)CN4CCN(C)CC4)cc3)c3ccc(C)cc3)c2c1`, for which the growth with NCI-H23 lung is -9.95% (active); in the test on NCI-H226 lung, 5.6% (active); in the test with NCI-H322M lung, 19.8%; in the test with NCI-H460 lung it was -43.1% (active); with HOP-92 NSCLC it was 38.7%; with NCI-H522 lung, -33.6% (active). Also, the growth in the test with A549/ATCC NSCLC is -30.2% (active); with 786-0 renal it was -85.1% (active); in the test with COLO 205 colon, -61.2% (active); in the test on DU-145 prostate it was -14.2% (active); in the test on K-562 leukemia, -32.9% (active); with MALME-3M melanoma, -94.6% (active). Moreover, the growth with MDA-MB-231 breast was -22.9% (active); in the test with RXF 393 renal it was -98.2% (active); in the test on SF-268 CNS it was 5.16% (active); with SF-295 CNS, 1.13% (active); in the test on SF-539 CNS it was -96.1% (active); in the test on UACC-257 melanoma it was -59.4% (active). The growth in the test on M14 melanoma is -83.7% (active).

Regarding `NC(N)=Nc1ccc(/C=C2\C=Cc3ccccc32)cc1`, the growth with NCI-H23 lung is 69.9%; in the test on NCI-H226 lung, 74.6%; with NCI-H322M lung, 70.5%; in the test with NCI-H460 lung it was 63.5%; with HOP-92 NSCLC, 9.95% (active); in the test on NCI-H522 lung, 42.7%. Further, the growth in the test on A549/ATCC NSCLC was 78.6%; in the test with 786-0 renal it was 67.3%; in the test on COLO 205 colon, -77.9% (active); with DU-145 prostate, 80.9%; in the test on K-562 leukemia, 13.6%; with MALME-3M melanoma, 88.8%. In addition, the growth in the test on MDA-MB-231 breast was 42.4%; in the test with RXF 393 renal, 63.7%; in the test on SF-268 CNS, 64.5%; in the test on SF-295 CNS, 80.6%; with SF-539 CNS, 81.3%; in the test on UACC-257 melanoma, 77.5%. The growth in the test with M14 melanoma is 73.4%.

For the compound `COc1cc(-c2nc3c(c(C)nc4c3nnn4-c3ccccc3)c(=O)o2)cc(OC)c1OC`, the growth with NCI-H23 lung was 115%; in the test with NCI-H226 lung, 104%; in the test with NCI-H322M lung, 104%; in the test with NCI-H460 lung it was 115%; in the test on HOP-92 NSCLC, 103%; in the test with NCI-H522 lung, 103%. Further, the growth with A549/ATCC NSCLC was 112%; with 786-0 renal it was 104%; in the test with COLO 205 colon, 113%; in the test on DU-145 prostate it was 111%; with K-562 leukemia it was 106%; in the test with MALME-3M melanoma it was 104%. Moreover, the growth in the test with MDA-MB-231 breast was 106%; with RXF 393 renal, 108%; in the test with SF-268 CNS, 98.3%; in the test with SF-295 CNS it was 104%; in the test with SF-539 CNS it was 102%; with UACC-257 melanoma it was 119%. Besides, in the test with M14 melanoma, the growth was 98.6%.

With `O=C(N/N=C/c1cc(Cl)ccc1O)C(=O)N/N=C/c1cc(Cl)ccc1O`, the growth was 80% in the test with NCI-H23 lung; 74.9% in the test on NCI-H226 lung; 61.6% in the test on NCI-H322M lung; 34.8% with NCI-H460 lung; 51.9% in the test with HOP-92 NSCLC; 62.7% with NCI-H522 lung. Further, the growth in the test on A549/ATCC NSCLC was 52.6%; with 786-0 renal, 65.2%; in the test on COLO 205 colon it was 75.2%; with DU-145 prostate it was 71.1%; in the test with K-562 leukemia, 51.9%; in the test on MALME-3M melanoma, 80.1%. Further, the growth with MDA-MB-231 breast was 76.5%; in the test with RXF 393 renal, 80.3%; in the test on SF-268 CNS it was 56.5%; in the test with SF-295 CNS it was 52.2%; in the test with SF-539 CNS, 57.3%; in the test on UACC-257 melanoma, 69.6%. The growth with M14 melanoma was 78.6%.
